The text below walks through data of the supplement of paper PMC6555819.

Holding throughout (test): PBM binding z-score (relative to random genomic background probes); higher = stronger binding; sequences stand for … in GC…GCGATTGACAGCGTAGAATGAAGG
In assay [1] the test system is PPARg:RXRa DBDmut IVT, anti-RXR (DBD mutation: RXRa K156A/R161A, NR concentration 270 nM, RXRa partner concentration 90 nM). Summed up: (§1)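 Ligand-free nuclear receptor dimers were applied to custom Agilent 4×180K protein-binding microarrays whose double-stranded probes carried direct-repeat seeds, single-nucleotide variants, half-site ablations and random human genomic background sequences in 34-nt variable regions. Incubation lasted 1 h. Binding z-scores were computed against the random background probes from regression-normalized fluorescence.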

Assay [2] relates to PPARg:RXRa IVT, anti-PPARg (NR concentration 270 nM, RXRa partner concentration 90 nM). In outline: as §1
For assay [3], the system named is PPARg DBDmut:RXRa IVT, anti-PPARg (DBD mutation: PPARg1 K132A/R137A, NR concentration 270 nM, RXRa partner concentration 90 nM). In outline: as §1
The subject of assay [4] is PPARg DBDmut IVT, anti-PPARg (DBD mutation: PPARg1 K132A/R137A, NR concentration 270 nM). In outline: as §1
In assay [5] the test system is PPARg homodimer (NR concentration 180 nM). In outline: as §1
For assay [6], the system named is PXR:RXRa (NR concentration 270 nM, RXRa partner concentration 90 nM). In outline:
as §1

For assay [7], the system named is PXR homodimer (NR concentration 270 nM). In outline:
as §1

In assay [8] the test system is RARa:RXR (NR concentration 270 nM, RXRa partner concentration 90 nM). Summed up: as §1
The subject of assay [9] is RARa homodimer (NR concentration 270 nM). Summed up:
as §1

Assay [10] relates to RARb:RXRa (NR concentration 270 nM, RXRa partner concentration 90 nM). Summed up:
as §1

The subject of assay [11] is RARb homodimer (NR concentration 270 nM). Summed up: as §1
The test system of assay [12] is RARg:RXRa (NR concentration 270 nM, RXRa partner concentration 90 nM). In outline: as §1
For assay [13], the system named is RARg homodimer (NR concentration 270 nM). In outline: as §1
The subject of assay [14] is RXRa DBDmut IVT, anti-RXR (DBD mutation: RXRa K156A/R161A, NR concentration 90 nM). Summed up:
as §1

For assay [15], the system named is RXRa homodimer (NR concentration 180 nM). In outline:
as §1

Assay [16] has as its system THRa:RXRa (NR concentration 90 nM, RXRa partner concentration 90 nM). Summed up: as §1
Assay [17] relates to THRa homodimer (NR concentration 90 nM). In outline:
as §1

For assay [18], the system named is VDR homodimer (NR concentration 270 nM). In outline:
as §1

On to GATACAGGGCCAAGGCCAGAGTACGCGTATTGAT, for which the PBM binding z-score in assay [1] was -0.255; in assay [2], -0.178; in assay [3] it was -0.899; in assay [4], -1.53; in assay [5], -0.373; in assay [6], -0.55. For the same sequence, the PBM binding z-score in assay [7] is -0.406; in assay [8] it was -0.762; in [9], -0.587; in assay [10], 0.946; in assay [11], 0.738; in assay [12] it was 0.109. For the same sequence, the PBM binding z-score in [13] was 0.599; in assay [14] it was -0.254; in assay [15] it was 0.197; in assay [16] it was -0.171; in [17] it was -0.281; in assay [18], -0.147.
ATCTCTAGGTAACAGGTTCAGTGAAAGAGAGGAC: the PBM binding z-score amounted to 3.85 in assay [1]; 3.15 in assay [2]; 1.83 in assay [3]; 1.35 in assay [4]; 1.4 in assay [5]; 0.871 in [6]. The PBM binding z-score stood at 1.43 in assay [7]; 0.854 in assay [8]; 0.973 in [9]; 0.893 in assay [10]; 1.15 in assay [11]; 0.818 in assay [12]. Also, the PBM binding z-score in assay [13] was determined as 0.667; in [14], 0.757; in assay [15] it was 0.828; in assay [16], 1.58; in [17], 1.34; in assay [18] it was 2.78.
Take GCGACTGGGGCAAAGCAGGTTAACATAAGGTTGG: the PBM binding z-score was 4.62 in [1]; 3.42 in assay [2]; -0.747 in assay [3]; -0.874 in assay [4]; 0.353 in assay [5]; 0.721 in assay [6]. Further, the PBM binding z-score in [7] was -0.496; in assay [8], 1.1; in [9] it was -0.822; in [10] it was 1.05; in assay [11], 1.27; in assay [12], 0.386. In addition, the PBM binding z-score in assay [13] is 0.747; in assay [14] it was -0.0641; in assay [15], 0.513; in [16], 3.19; in [17] it was 0.0848; in assay [18], -0.0745.
Consider CAGCCTAGGTCAGGGCCATTATAGGAGGAACGTT, for which the PBM binding z-score in assay [1] is 1.48; in [2] it was 1.78; in [3] it was -0.531; in assay [4] it was -0.742; in [5] it was 0.564; in assay [6] it was 0.649. Further, the PBM binding z-score was -0.202 in assay [7]; 1.15 in assay [8]; 0.229 in [9]; 3.45 in assay [10]; 2.66 in assay [11]; 3.08 in assay [12]. Moreover, the PBM binding z-score in assay [13] was 4.01; in assay [14], 0.265; in [15] it was 1.84; in [16], 2.07; in assay [17] it was 0.505; in assay [18], -0.15.
With TGTCACAGTTCAAAGGTAACGTAAGTATCCACAC, the PBM binding z-score in [1] came to 0.227; in assay [2], 2.78; in assay [3], 1.49; in [4] it was 1.01; in assay [5], 0.48; in assay [6], 3.67. Further, the PBM binding z-score in assay [7] was 0.969; in assay [8] it was 4.07; in [9], -0.272; in [10] it was 2.88; in [11], 1.81; in assay [12], 3.57. Moreover, the PBM binding z-score was 2.54 in assay [13]; 2.93 in [14]; 4.82 in assay [15]; 2.74 in [16]; -0.0814 in assay [17]; 2.33 in assay [18].
With CCTAGTTCGTCAGGAGGTCACACACCGGATATGA, the PBM binding z-score in [1] was determined as 1.04; in [2] it was 2.38; in assay [3] it was 0.424; in [4] it was 0.947; in assay [5] it was 5.39; in [6], 5.2. The PBM binding z-score in assay [7] is 2.66; in assay [8], 5.34; in assay [9], 2.32; in assay [10], 3.76; in [11], 4.54; in assay [12] it was 6.37. In addition, the PBM binding z-score in assay [13] came to 4.42; in assay [14], 3.1; in assay [15], 4.83; in assay [16], 3.92; in [17], 2.68; in [18], 4.2.
In the case of CCGACTCGGGCAAGGTTACCATAACGCACAGCCA, the PBM binding z-score is 0.68 in assay [1]; 0.196 in assay [2]; -0.901 in assay [3]; -1.26 in assay [4]; -0.121 in [5]; 0.246 in assay [6]. Further, the PBM binding z-score in [7] was -0.0787; in assay [8], 0.655; in [9], -0.459; in assay [10] it was 1.33; in [11], 1.08; in assay [12] it was 1.01. Besides, the PBM binding z-score in assay [13] was 0.939; in assay [14] it was -0.233; in assay [15] it was 1.11; in [16], 1.19; in assay [17] it was 0.176; in [18], -0.43.
